In the library only some 4.7% were active in any assay of this set; here they are far more common.
D1 antagonist – Antagonist of Human D 1 Dopamine Receptor: qHTS; D(1A) dopamine receptor (Homo sapiens), P21728; HEK293 TREx D1 cells, calcium flux, dopamine EC80; active compounds read low; activity change, negative = inhibition, % at 10 µM; 360,000 compounds, 3.2% hits; AID 504652, 2011; in the data active means activity change below about -30%
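Tetracycline-induced HEK293 T-REx cells with force-coupled D1 receptor were loaded with a no-wash calcium dye. Compound was added after a 10 s baseline and read kinetically for 180 s; EC80 dopamine was then added and calcium flux followed another 180 s.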
D1 agonist – Allosteric Agonists of the Human D1 Dopamine Receptor: qHTS | HEK293 T-REx D1 cells, calcium flux, agonist mode | activation, % at 2 µM | 360,000 compounds, 1% hits
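Inducible HEK293 T-REx D1 cells, force-coupled to calcium signalling, were plated at 4000 cells/well with tetracycline and held overnight at 30 C. After no-wash calcium dye loading, compound-evoked calcium rise over 180 s flagged agonists.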
TRHR agonist – qHTS for Small Molecule Agonists and Allosteric Enhancers of Human TRH Receptor: Primary Screen for Agonists; 360,000 compounds, 0.18% hits; activation, % at 2 µM; Thyrotropin-releasing hormone receptor (Homo sapiens), P34981; TRHR cells, calcium flux fluo-8, FDSS agonist mode
Target sequence (P34981 whole entry, looked up): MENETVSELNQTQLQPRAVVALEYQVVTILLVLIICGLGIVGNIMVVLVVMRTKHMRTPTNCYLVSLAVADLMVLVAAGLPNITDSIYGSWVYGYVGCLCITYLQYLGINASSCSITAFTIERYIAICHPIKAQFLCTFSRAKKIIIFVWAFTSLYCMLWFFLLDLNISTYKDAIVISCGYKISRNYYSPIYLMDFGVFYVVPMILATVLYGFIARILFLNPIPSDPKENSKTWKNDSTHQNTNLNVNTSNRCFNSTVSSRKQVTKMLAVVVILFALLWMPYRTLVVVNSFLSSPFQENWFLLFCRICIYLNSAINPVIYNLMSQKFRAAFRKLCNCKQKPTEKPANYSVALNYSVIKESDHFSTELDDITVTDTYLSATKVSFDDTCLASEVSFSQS
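Read-out: compound-evoked intracellular calcium rise in TRHR cells, fluo-8 dye, kinetic FDSS fluorescence at 1 s/cycle following a 10-cycle baseline. Cells cultured overnight before dye loading (30 min–1.5 h, RT).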
TRHR enhancer – qHTS for Small Molecule Agonists and Allosteric Enhancers of Human TRH Receptor: Primary Screen for Enhancers; TRHR cells, fluo-8 calcium fluorescence, EC20 TRH enhancement; enhancement, % at 2 µM; 360,000 compounds, 0.66% hits; Thyrotropin-releasing hormone receptor (Homo sapiens), P34981; AID 493056, 2011; in the data active means enhancement above about 30%
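Enhancer read-out: after compound pinning and an initial kinetic agonist-mode read, an EC20 of TRH (10 nM final) was injected and fluo-8 calcium signal (Ex 480/Em 530) followed at 1 s/cycle for 100 cycles in TRHR-expressing cells.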
D1 potentiator – Potentiators of Human D1 Dopamine Receptor: qHTS; AID 504651, 2011; D(1A) dopamine receptor (Homo sapiens), P21728; 360,000 compounds, 0.036% hits; HEK293 TREx D1 cells, calcium flux, dopamine EC20 potentiation; potentiation, % at 10 µM; in the data active means potentiation above about 30%
Large screens that a line does not name were inactive. Unless noted, no stated cut-off is given here; in the data, active means activation above about 30%; inactive means the rest.

Fc1ccc(Nc2nc(N3CCOCC3)c3ccccc3n2)cc1	none
CCCc1cc(=O)[nH]c(Nc2ccc(C)c(O)c2)n1	none
CCC(C)NC(=O)Cn1c(=O)ccc2cc(S(=O)(=O)N3CCCC3)ccc21 (stereo not given)	none
CN1CCc2cccc3c2C1Cc1ccc(O)c(O)c1-3 (stereo not given)	D1 antagonist -75, D1 agonist 48
C#CCOCCOCCOCCNc1nc(N2CCN(C(=O)CCCCCCCCCCNC(=O)[C@@H](CCSC)n3cc(CCO)nn3)CC2)nc(N2CCN(C(=O)CCCCCCCCCCNC(=O)[C@H](CCC(=O)O)n3cc(CCCCCN)nn3)CC2)n1	none
Fc1ccccc1CNC(=S)Nc1cccc(C(F)(F)F)c1	D1 antagonist -44
CCOC(=O)N1CCN(C(=O)CCS(=O)(=O)c2cc3c(cc2Cl)NC(=O)CO3)CC1	none
CCOC(=O)N1CCN(C(=O)c2ccc3c(c2)N(Cc2ccccc2F)C(=O)c2ccccc2S3=O)CC1 (stereo not given)	D1 antagonist -47.0
O=C(NCc1ccccc1)C(c1ccccc1)N(Cc1ccc2c(c1)OCO2)C(=O)Cc1cccs1 (stereo not given)	D1 agonist 34
O=C(Nc1ccc(Cl)cc1)c1cccs1	D1 antagonist -39
COc1ccc(C)cc1NC(=O)COC(=O)c1ccc(OCc2ccc(Cl)cc2Cl)c(OC)c1	D1 antagonist -50.4
CC(=O)N1CCCc2cc(S(=O)(=O)N(C)CC(=O)Nc3ccc(C(C)C)cc3)ccc21	none
Cc1ccc(S(=O)(=O)c2nnn3c2nc(N2CCC(C)CC2)c2cc(Cl)ccc23)cc1C	none
CC(C)(C)OC(=O)N1CCC(c2c(C(=O)NCc3ccc4c(c3)OCO4)cnn2-c2ccc(F)cc2F)CC1	none
O=[N+]([O-])c1cccc(S(=O)(=O)Nc2nc3ccccc3nc2Nc2cccc(S(=O)(=O)N3CCCCC3)c2)c1	D1 antagonist -31.6
Cc1ccc(Cl)cc1Nc1nn2c(=O)c3ccc(C(=O)NCc4ccc(F)cc4)cc3nc2s1	D1 antagonist -33.4
CCOCCCNC(=O)Nc1cc(C(=O)NCc2ccc(C(C)C)cc2)ccc1N1CCCC1	none
COc1ccc(OC)c(Nc2cc(C(=O)NCc3ccccc3)c3ccccc3n2)c1	D1 antagonist -79.8
Cc1ccc2c(COC(=O)CNC(=O)c3ccccc3)cc(=O)oc2c1	D1 antagonist -50
Fc1cccc(Nc2c3c(nc4ccccc24)CCC3)c1	D1 antagonist -53
COc1ccc(C(CCN2CCCCC2)c2c(OC)cc(OC)c3c(-c4ccccc4)cc(=O)oc23)cc1 (stereo not given)	D1 antagonist -43.0, D1 agonist 55.5
Cc1cc2c(s1)c1cnn(Cc3cc(F)cc(F)c3)c(=O)c1n2C	none
Cn1c(=O)c(NC2CCCCC2)c2c3c(cccc31)C(=O)c1ccccc1-2	D1 antagonist -68.0, D1 agonist 454.8, TRHR agonist 218.9
C/C=C/C(=O)Nc1cccc(C2=NOC3(C2)C[C@@H](C(N)=O)N(C(=O)/C(C)=C/C)C3)c1 (stereo not given in full)	D1 antagonist -31
Cc1cc2c(c(=O)n1Cc1cccnc1)C(c1ccccc1)C(C#N)=C(N)O2 (stereo not given)	none
CCOc1ccc(NC(=O)Cn2c(CCC(=O)O)ccc2-c2ccc(Cl)cc2)cc1	none
COc1ccc(C)cc1NC(=O)C(=O)NCC(c1cccnc1)N1CCc2ccccc21 (stereo not given)	none
Cn1c(=O)oc2cc(S(=O)(=O)N3CCCC(C(=O)N4CCc5ccccc5C4)C3)ccc21 (stereo not given)	D1 antagonist -38 (no result: D1 potentiator)
Cn1cc(-c2cc3n(n2)CCC(=O)N3CC(=O)NCc2ccc(Cl)cc2)c2ccccc21	none
CC1(c2ccccc2)NC(=O)N(CC(=O)NNC(=O)c2ccccc2)C1=O (stereo not given)	D1 antagonist -43
COc1cc(NC(=O)c2cc(-c3ccccc3)on2)cc(OC)c1OC	none
Cc1c(/C=N\NC(=O)c2ccc(F)cc2)cnn1C	none
O=C(/C=C/c1ccc2c(c1)OCO2)c1cccnc1	none
O=C(CN1C(=O)c2cccnc2C1=O)c1ccccc1	D1 antagonist -31

High-throughput results from PubChem BioAssay.
